From ChEMBL document CHEMBL2218924, “A broad activity screen in support of a chemogenomic map for kinase signalling research and drug discovery” (Biochem J, 2013)

How the values were obtained:
[1] = target: T1, Mitogen-activated protein kinase kinase kinase 5 (Homo sapiens) (UniProt Q99683); conditions: at 10 µM
T1 sequence (whole entry): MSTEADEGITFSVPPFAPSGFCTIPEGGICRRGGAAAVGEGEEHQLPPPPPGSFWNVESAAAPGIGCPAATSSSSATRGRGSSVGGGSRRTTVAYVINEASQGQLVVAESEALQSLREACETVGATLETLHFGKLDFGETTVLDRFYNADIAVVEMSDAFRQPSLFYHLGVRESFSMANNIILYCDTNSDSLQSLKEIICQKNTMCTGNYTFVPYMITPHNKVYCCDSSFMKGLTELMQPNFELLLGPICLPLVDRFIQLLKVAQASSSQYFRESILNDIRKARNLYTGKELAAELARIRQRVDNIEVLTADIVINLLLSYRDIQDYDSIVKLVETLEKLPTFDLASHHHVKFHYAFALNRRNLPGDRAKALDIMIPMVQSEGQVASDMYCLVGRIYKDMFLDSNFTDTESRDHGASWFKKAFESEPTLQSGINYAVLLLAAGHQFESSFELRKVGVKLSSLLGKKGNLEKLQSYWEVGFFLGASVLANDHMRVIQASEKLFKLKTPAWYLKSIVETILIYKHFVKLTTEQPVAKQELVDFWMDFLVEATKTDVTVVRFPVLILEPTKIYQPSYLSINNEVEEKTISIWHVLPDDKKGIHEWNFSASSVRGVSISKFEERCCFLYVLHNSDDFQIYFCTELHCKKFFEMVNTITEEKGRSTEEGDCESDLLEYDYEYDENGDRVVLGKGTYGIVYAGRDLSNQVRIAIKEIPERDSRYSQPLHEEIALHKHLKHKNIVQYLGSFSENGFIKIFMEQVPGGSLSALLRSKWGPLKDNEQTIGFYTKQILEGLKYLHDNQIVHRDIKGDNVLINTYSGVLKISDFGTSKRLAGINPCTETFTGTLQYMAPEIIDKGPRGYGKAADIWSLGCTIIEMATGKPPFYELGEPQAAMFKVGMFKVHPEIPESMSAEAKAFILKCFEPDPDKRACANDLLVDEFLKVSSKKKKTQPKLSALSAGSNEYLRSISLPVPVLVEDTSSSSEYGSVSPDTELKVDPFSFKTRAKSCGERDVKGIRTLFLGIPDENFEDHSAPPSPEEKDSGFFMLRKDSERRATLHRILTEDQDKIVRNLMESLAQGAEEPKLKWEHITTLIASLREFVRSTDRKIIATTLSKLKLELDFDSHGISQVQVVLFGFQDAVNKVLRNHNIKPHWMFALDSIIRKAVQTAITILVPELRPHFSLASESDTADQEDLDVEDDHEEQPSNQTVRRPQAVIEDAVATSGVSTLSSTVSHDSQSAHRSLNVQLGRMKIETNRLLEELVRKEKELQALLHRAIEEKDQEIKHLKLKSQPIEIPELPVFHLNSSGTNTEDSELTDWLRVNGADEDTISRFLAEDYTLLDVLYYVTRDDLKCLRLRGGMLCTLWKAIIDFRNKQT

[2] = target: Tyrosine-protein kinase ABL2 (Homo sapiens) (UniProt P42684); conditions: at 1 µM
[3] = target: Tyrosine-protein kinase ABL2 (Homo sapiens) (UniProt P42684); conditions: at 10 µM
[4] = target: T2, Aurora kinase A (Homo sapiens) (UniProt O14965); conditions: at 10 µM
T2 sequence (whole entry): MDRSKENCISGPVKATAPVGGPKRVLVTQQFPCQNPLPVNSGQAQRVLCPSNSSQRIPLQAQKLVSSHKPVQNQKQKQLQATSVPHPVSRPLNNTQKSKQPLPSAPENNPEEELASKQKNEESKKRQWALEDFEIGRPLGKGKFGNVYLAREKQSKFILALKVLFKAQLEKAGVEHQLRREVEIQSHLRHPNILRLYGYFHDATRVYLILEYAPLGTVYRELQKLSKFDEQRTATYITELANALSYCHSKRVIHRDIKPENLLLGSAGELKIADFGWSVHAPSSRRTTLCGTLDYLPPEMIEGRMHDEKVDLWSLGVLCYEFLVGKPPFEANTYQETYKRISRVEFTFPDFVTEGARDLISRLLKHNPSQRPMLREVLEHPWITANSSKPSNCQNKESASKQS

[5] = target: Tyrosine-protein kinase ABL1 (Homo sapiens) (UniProt P00519); conditions: at 1 µM
[6] = target: Tyrosine-protein kinase ABL1 (Homo sapiens) (UniProt P00519); conditions: at 10 µM
[7] = target: T2, Aurora kinase A (Homo sapiens); conditions: at 1 µM
[8] = target: Aurora kinase B (Homo sapiens) (UniProt Q96GD4); conditions: at 1 µM
[9] = target: Aurora kinase B (Homo sapiens) (UniProt Q96GD4); conditions: at 10 µM

Sequence of Tyrosine-protein kinase ABL1 (Homo sapiens) (P00519 whole entry): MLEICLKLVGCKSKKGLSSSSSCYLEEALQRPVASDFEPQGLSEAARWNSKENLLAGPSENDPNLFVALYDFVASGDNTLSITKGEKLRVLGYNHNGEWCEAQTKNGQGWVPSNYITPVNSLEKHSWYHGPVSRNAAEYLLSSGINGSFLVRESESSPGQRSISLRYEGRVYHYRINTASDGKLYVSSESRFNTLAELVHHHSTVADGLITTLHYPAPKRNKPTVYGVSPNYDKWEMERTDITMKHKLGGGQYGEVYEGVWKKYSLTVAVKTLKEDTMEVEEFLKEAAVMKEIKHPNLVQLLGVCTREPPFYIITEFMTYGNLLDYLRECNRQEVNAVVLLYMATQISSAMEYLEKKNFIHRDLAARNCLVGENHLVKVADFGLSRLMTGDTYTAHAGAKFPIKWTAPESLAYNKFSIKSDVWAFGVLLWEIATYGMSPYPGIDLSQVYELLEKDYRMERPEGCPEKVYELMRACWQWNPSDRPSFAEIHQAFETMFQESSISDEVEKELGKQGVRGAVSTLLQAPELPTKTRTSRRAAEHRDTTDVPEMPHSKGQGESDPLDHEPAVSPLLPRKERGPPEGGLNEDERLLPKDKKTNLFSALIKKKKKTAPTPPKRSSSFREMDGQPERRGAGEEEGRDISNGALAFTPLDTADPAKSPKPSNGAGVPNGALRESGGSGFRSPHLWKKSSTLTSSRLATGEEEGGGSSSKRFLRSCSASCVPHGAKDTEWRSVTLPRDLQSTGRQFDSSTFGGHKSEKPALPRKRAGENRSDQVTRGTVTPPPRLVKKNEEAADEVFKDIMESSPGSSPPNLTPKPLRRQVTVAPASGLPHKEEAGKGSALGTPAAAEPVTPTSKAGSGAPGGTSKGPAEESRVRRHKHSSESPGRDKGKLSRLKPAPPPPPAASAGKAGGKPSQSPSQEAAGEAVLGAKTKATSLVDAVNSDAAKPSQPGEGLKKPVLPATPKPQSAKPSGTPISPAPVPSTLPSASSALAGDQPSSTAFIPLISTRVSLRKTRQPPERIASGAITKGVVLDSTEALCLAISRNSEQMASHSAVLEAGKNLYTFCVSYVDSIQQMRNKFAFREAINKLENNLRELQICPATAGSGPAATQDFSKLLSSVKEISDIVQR
Sequence of Aurora kinase B (Homo sapiens) (Q96GD4 whole entry): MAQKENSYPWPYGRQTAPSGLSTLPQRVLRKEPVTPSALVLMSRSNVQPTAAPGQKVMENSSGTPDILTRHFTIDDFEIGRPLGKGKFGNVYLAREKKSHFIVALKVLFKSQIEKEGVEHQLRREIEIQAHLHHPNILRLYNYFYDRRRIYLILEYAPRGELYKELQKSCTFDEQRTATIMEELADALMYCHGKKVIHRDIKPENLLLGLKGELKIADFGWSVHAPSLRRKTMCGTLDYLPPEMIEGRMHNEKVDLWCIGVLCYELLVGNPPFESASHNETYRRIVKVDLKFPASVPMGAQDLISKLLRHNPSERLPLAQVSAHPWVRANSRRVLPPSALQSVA
Sequence of Tyrosine-protein kinase ABL2 (Homo sapiens) (P42684 whole entry): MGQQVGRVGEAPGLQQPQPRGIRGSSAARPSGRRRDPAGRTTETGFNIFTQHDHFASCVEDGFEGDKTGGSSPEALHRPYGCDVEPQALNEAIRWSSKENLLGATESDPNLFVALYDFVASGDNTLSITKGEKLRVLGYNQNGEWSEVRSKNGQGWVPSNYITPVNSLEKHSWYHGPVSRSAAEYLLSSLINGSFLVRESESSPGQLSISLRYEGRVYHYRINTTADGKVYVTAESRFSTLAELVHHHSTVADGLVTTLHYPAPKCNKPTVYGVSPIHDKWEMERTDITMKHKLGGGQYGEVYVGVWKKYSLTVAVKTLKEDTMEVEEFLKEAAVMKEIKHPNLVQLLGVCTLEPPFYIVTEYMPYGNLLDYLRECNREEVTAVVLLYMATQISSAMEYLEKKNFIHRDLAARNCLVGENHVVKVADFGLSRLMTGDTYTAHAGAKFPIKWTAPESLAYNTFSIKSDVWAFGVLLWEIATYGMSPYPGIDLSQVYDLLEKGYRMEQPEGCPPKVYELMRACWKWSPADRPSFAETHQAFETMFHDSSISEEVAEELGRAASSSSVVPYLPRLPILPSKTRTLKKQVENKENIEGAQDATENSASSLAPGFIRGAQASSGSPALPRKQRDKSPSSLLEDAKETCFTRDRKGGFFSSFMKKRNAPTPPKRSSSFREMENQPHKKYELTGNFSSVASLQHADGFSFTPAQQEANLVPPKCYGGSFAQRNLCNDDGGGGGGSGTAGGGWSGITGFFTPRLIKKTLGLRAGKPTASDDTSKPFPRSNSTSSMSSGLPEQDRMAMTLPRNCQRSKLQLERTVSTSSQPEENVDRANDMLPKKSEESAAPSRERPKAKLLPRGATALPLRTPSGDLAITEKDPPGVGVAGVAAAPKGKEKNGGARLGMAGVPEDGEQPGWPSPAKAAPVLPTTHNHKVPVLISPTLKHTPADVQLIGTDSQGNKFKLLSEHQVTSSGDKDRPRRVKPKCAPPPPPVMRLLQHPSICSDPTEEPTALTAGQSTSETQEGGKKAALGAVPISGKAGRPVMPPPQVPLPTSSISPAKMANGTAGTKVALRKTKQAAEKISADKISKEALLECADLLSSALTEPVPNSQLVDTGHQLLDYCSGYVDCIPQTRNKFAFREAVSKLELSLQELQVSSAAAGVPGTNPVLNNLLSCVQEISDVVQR

Row | SMILES | residual activity [1] [%] | residual activity [2] [%] | residual activity [3] [%] | residual activity [4] [%] | residual activity [5] [%] | residual activity [6] [%] | residual activity [7] [%] | residual activity [8] [%] | residual activity [9] [%]
1 | O=C1NC(=O)C(c2cn(CCCn3ccnc3)c3ccccc23)=C1Nc1ccccc1 | 76 | 111 | 60 | 72 |  |  |  |  | 
2 | CC(C)[C@H](CO)Nc1nc(Nc2cc(N)cc(Cl)c2)c2ncn(C(C)C)c2n1 |  | 62 | 8 | 47 | 75 | 15 | 70 | 14 | 2
3 | O=C1Cc2c([nH]c3ccc([N+](=O)[O-])cc23)-c2ccccc2N1 | 105 | 81 | 76 | 105 | 47 |  |  | 48 | 22
4 | CCN1/C(=C/C(C)=O)Sc2ccc(OC)cc21 |  |  | 81 |  |  | 79 |  |  | 122
5 | Cc1cc(C)c(/C=C2\C(=O)Nc3ccccc32)[nH]1 |  |  |  |  |  |  |  | 6 | 0
6 | CCCC(=O)Oc1ccc2[nH]c(C(=O)c3cc4ccccc4[nH]3)cc2c1 |  |  |  |  | 102 | 96 | 71 | 124 | 47
7 | O=C(c1cc2cc(O)ccc2[nH]1)c1cc2cc(O)ccc2[nH]1 |  | 27 | 4 | 6 | 11 | -6 | 23 | 9 | -1
8 | CC(C)(C)c1nc2c3ccc(F)cc3c3c(=O)[nH]ccc3c2[nH]1 | 35 |  | 100 | 25 |  |  | 13 | 1 | -1
9 | N#Cc1c(NC(=O)c2cccc3ccccc23)sc2c1CCCC2 | 80 |  |  |  |  |  | 92 | 69 | 69
10 | O=C(Nc1ccc(Cl)cc1)c1ccccc1NCc1ccncc1 |  |  |  | 18 | 81 | 52 | 39 | 100 | 37
11 | O=S(=O)(c1cccc2cnccc12)N1CCCNCC1 |  |  | 80 |  |  |  |  |  | 
12 | O=C1Nc2ccccc2/C1=C\c1c(Cl)[nH]c2ccccc12 | 70 |  |  |  |  |  |  |  | 59
13 | NC(=O)c1ccc(-c2nc(-c3ccc4c(c3)OCCO4)c(-c3ccccn3)[nH]2)cc1 | 96 |  | 83 |  |  | 92 |  | 89 | 70
14 | COc1ccc2c(c1)c(C1=C(c3c[nH]c4ccccc34)C(=O)NC1=O)cn2CCCN(C)C |  | 113 | 74 | 97 | 107 | 114 | 100 | 39 | 7
15 | CSc1nc(-c2ccc(F)cc2)c(-c2ccnc(NC(C)c3ccccc3)c2)[nH]1 (stereo unspecified) | 86 |  |  |  |  |  |  | 46 | 13
16 | O=C1Cc2c([nH]c3ccc(Br)cc23)-c2ccccc2N1 |  | 76 | 45 | 66 | 64 | 39 | 97 | 69 | 15
17 | O=C1NC(=O)C(c2cn(CCCO)c3ncccc23)=C1c1cnccn1 | 78 |  |  | 81 |  |  | 78 | 14 | 9
18 | Oc1cccc(-c2nc(N3CCOCC3)c3oc4ncccc4c3n2)c1 |  |  |  |  |  |  |  |  | 92
